This is a sample that favours compounds with a hit; in the whole collection about 2.5% have one here.
Luciferase inh: firefly luciferase inhibition | purified firefly luciferase, luminescence, 8 min | Potency, µM (doses to about 57.1 µM), actives largely listed as inhibitors | 72,000 compounds, 2.2% hits | AID 411; also: nearly all actives have a fitted effect of over 40% in size
Target sequence (P08659 whole entry, looked up): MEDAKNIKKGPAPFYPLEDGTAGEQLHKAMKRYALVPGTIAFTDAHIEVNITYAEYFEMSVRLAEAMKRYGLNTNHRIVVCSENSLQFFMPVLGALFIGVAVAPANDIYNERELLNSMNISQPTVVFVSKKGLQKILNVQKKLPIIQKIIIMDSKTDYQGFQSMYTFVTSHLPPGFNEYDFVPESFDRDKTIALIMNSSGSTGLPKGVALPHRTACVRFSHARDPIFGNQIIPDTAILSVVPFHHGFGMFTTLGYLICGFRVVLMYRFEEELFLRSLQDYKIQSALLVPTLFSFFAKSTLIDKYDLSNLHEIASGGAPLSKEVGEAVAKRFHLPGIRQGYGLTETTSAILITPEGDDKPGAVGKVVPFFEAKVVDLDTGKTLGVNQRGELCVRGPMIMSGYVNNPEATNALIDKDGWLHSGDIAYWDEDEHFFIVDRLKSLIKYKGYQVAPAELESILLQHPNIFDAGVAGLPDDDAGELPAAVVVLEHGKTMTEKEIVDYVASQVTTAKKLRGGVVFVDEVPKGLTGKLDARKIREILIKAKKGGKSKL
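Compounds were tested as concentration series (qHTS) against purified P. pyralis luciferase with luciferin and 10 uM ATP in 50 mM imidazole pH 7.2, 50 mM KCl, 7 mM MgCl2, 0.01% Tween 20, 0.05% BSA. Luminescence was read after 8 min at ambient temperature.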
p53ts 32C kill: cytotoxicity in p53ts cells at permissive temperature; H1299-p53A138V at 32C, ATP luminescence viability, 24 h; Potency, µM (titrated, usually from 46.1 µM), hits mostly cytotoxic; 130,000 compounds, 0.93% hits; also: nearly all actives have a fitted effect of over 55% in size
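Viability by ATPlite luminescence after 24 h compound treatment (up to 46 uM) at the permissive 32C. Cells are H1299 carrying p53 A138V. Scale runs from DMSO basal to 100 uM tamoxifen as full kill; AC50 from Hill fits.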
p53ts 39C kill: kills p53ts cells at the nonpermissive temperature. AID 902. H1299-p53A138V viability at 39C, ATP luminescence, 24 h. 130,000 compounds, 1.5% hits. Potency, µM (top dose mostly 46.1 µM), actives largely listed as cytotoxic; also: nearly all actives have a fitted effect of over 55% in size
Numbers stand for hits; - = inactive; ? = inconclusive; . = not tested or not shown; [ ] = dose if it differs, or a comment. Calls follow the shape of the dose curve; as a rule, active = well fitted curve in the direction sought with a large enough effect; inconclusive = small, poorly fitted or top-dose-only effect, or another doubt; inactive = no such curve, though single readings can be large; an effect the other way counts as inactive or inconclusive.

SMILES | Luciferase inh | p53ts 32C kill | p53ts 39C kill
CCN(CC)S(=O)(=O)c1cc(C(=O)NC2CCCCC2)ccc1C | 13µM | ? | ?
COc1ccc(-c2nnc(SCC(=O)c3cc(C)n(Cc4cccs4)c3C)o2)cc1 | - | - | -
CCCCCCn1c(CN2CCN(CCO)CC2)nc2c1c(=O)n(C)c(=O)n2C | - | 2.5µM | 3.2µM
COc1ccc(CCNc2nc3ccccc3c3nc(-c4cccc(C)c4)nn23)cc1OC | . | - | -
CN(C)c1ncnc2ccc(-c3ccc4c(c3)OCO4)cc12 | -[2.29 µM] | - | -
CCCOc1cccc(C2c3c(oc4cc(C)c(C)cc4c3=O)C(=O)N2CCCN2CCOCC2)c1 (stereo not drawn) | . | - | -
COc1cccc(NC2CC(=O)N(CCc3ccccc3)C2=O)c1 (stereo not drawn) | - | - | -
CCOCC(=O)Nc1nc2ccc(S(C)(=O)=O)cc2s1 | - | - | -
COC(=O)c1c(-c2cccs2)csc1NC(=O)c1ccc(C(C)(C)C)cc1 | . | - | -
COc1cc(C2c3c(oc4ccc(Cl)cc4c3=O)C(=O)N2Cc2ccco2)cc(OC)c1OC (stereo not drawn) | - | - | -
CN(C)CC/C=C1\c2ccccc2COc2ccccc21 | - | - | -
COC(=O)[C@@H]1C(O)[C@@H](C(=O)OC)[C@H](C)N(C)[C@@H]1C (stereo partly drawn) | -[11.4 µM] | -[9.22 µM] | -[9.22 µM]
COc1ccc(-c2cn3c(C)c(C(=O)NCCN4CCOCC4)sc3n2)cc1 | - | - | -
CCC1CCc2nc3sc(C(=O)Nc4ccc(C)cc4)c(N)c3cc2C1 (stereo not drawn) | . | - | -
CC(C)(C)NC(=O)c1ccc2nccnc2c1 | - | - | -
COc1ccc(CNC(=O)c2cnc3ccc(C)cn3c2=O)cc1 | . | - | -
CCN(CC)C(=O)c1sc2nc(-c3ccc(OC)cc3)cn2c1C | 12.6µM | ? | ?
Cc1ccc(NC(=O)c2ccc3ccccc3n2)nc1 | 6.3µM | 13µM | ?
Cc1ccc(CNC(=O)Nc2ccccc2)cc1 | 13µM | ? | ?
CCn1nnc(NC(=O)c2ccc(C(C)(C)C)cc2)n1 | 12.6µM | 2.51µM | 5.01µM
COc1ccc(C(=O)Oc2ccc(C(C)=O)cc2)c(OC)c1 | 16µM | - | -
O=C(CCN1CCC(c2ccccc2)C1)c1cccs1 (stereo not drawn) | - | - | -
CC(C)c1ccc(NC(=O)c2ccc3c(c2)CCCN3S(C)(=O)=O)cc1 | . | 13µM | -
COc1ccc(-c2ccc(NS(=O)(=O)c3ccccc3Cl)cc2)nn1 | . | - | -
CC(C)(C)c1ccc(-c2conc2N)cc1 | 10µM | ? | ?
SMILES | Luciferase inh | p53ts 32C kill | p53ts 39C kill
CCOC(=O)c1ccc(NC(=O)CC2NCCNC2=O)cc1 (stereo not drawn) | . | - | -
Cc1ccc2nc(NC(=O)CSc3[nH]c(=O)ncc3C)sc2c1 | . | - | ?
COc1ccc(OC)c(S(=O)(=O)Nc2ccc(O)c3ccccc23)c1 | - | ? | 10µM
COc1cccc2cc(-c3csc(-c4ccc(Cl)cc4)n3)c(=O)oc12 | . | - | -
CCCCOC(=O)c1cccc(NC(=O)c2cc3ccccc3o2)c1 | . | ? | 10µM
Cc1cccc(-c2nnn3c2nc(NCc2ccc4c(c2)OCO4)c2ccccc23)c1 | . | - | 6.3µM
COc1ccc(NC2=Nc3ccccc3CC2)cc1 | 20µM | - | -
COc1ccccc1OCCSc1nc(-c2ccc(C(C)(C)C)cc2)nc2cc(=O)[nH]n12 | . | - | -
O=C(Nc1cccc(Cl)c1)N1CCN(Cc2ccccc2)CC1 | 15.8µM | - | -
CC(=O)n1c(COS(C)(=O)=O)nc2ccccc21 | -[11.4 µM] | -[9.22 µM] | -[9.22 µM]
O=C1CC(c2ccco2)Sc2nc3ccccc3n21 (stereo not drawn) | - | - | -
CCOC(=O)OCC1OC(c2ccccc2)C=CC1Oc1cccc(N(C)C)c1 (stereo not drawn) | . | -[9.22 µM] | -[9.22 µM]
O=C(Nc1ccc(-c2nc3ccccc3o2)c(O)c1)c1cc(-n2cnnc2)ccc1Cl | - | ? | ?
CN(C(=O)CSc1nnc(-c2ccccc2F)o1)C1CCCCC1 | . | - | -
Cc1cccc(CNC(=O)Cn2nc(C)c3nn(-c4ccc(Cl)cc4)c(C)c3c2=O)c1 | . | - | -
Cc1cc(C(=O)Nc2nc3ccc(S(C)(=O)=O)cc3s2)c(C)o1 | 2µM | ? | -
Cc1ccc(-c2nc3n(n2)C(c2ccccc2C)C=C(c2ccc(Cl)cc2)N3)cc1 (stereo not drawn) | . | - | -
COc1ccc2c(c1)Cc1sc(NC(C)=O)nc1-2 | 13µM | - | -
COC(=O)[C@](C)(N)Cc1ccc(O)cc1 | - | - | -
O=C(Nc1cc(NC(=O)c2ccccc2)c(C(=O)O)cc1C(=O)O)c1ccccc1 | . | - | -
CCOc1ccc(C(=O)Nc2ccccc2OCc2cc(=O)n3ccccc3n2)cc1 | . | - | -
CCOC(=O)CSc1nc2cc(OCC)ccc2cc1C#N | - | - | -
COc1ccc2cc1Oc1ccc(cc1)C[C@@H]1c3c(cc(OC)c4c3Oc3cc5c(cc3O4)CCN[C@H]5C2)CCN1C | -[11.4 µM] | -[9.22 µM] | -[9.22 µM]
COc1ccc(NC(=O)c2cc3ccccc3o2)cc1 | 6.31µM | 15.8µM | 15.8µM
Cc1nnc(NC(=O)C2COc3ccccc3O2)s1 (stereo not drawn) | - | - | -
SMILES | Luciferase inh | p53ts 32C kill | p53ts 39C kill
COc1cccc(Nc2ncc3nc(CCc4ccccc4)c(=O)n(Cc4cccs4)c3n2)c1 | -[11.4 µM] | - | -
CCc1ccc2nc(N3CCN(C(=O)C4CC4)CC3)sc2c1 | . | - | -
CCc1ccc(C(=O)COC(=O)CNC(=O)c2ccco2)cc1 | - | - | -
COc1ccccc1CCNC(=O)c1cc2ccccn2n1 | . | - | ?
Cc1ccc(OCCSc2nc3ccc(NC(=O)c4cccs4)cc3s2)cc1 | . | - | -
N/C(=N\O)c1cn([C@@H]2O[C@@H](CO)[C@H](O)[C@@H]2O)c2ncnc(NO)c12 | -[11.4 µM] | 2µM | 1µM
CC(C)(C)Nc1cccccc1=O | - | - | -
O=C(Nc1ccc2c(c1)OCO2)OCc1ccccc1 | 12.6µM | ? | ?
COC(=O)c1ccc(NC(=O)NCCn2nnc3cc(S(=O)(=O)N(C)C)ccc32)cc1 | . | - | -
CCOC(=O)C1CCN(S(=O)(=O)c2cc(-c3onc(C)c3C)ccc2OC)CC1 | . | - | -
OC(CNCc1ccco1)Cn1c2ccccc2c2ccccc21 (stereo not drawn) | - | ? | 13µM
Cc1cccc(-n2nnc(-c3nc(-c4cccs4)no3)c2N)c1 | . | - | -
Cc1ccc(C(=O)Nc2nnn(C)n2)cc1 | 25.1µM | ? | ?
CC1CCCN(c2ncnc3c2cnn3-c2ccc(F)cc2)C1 (stereo not drawn) | . | 2µM | 2µM
Cc1ccc(-c2c3c(=O)n(C)c(=O)n(C)c3c3c(C(F)(F)F)nc4ccccc4n23)cc1 | . | - | -
C[C@@]12C=CC(=O)C=C1CC[C@@H]1C2=CC[C@]2(C)[C@@H]1CC[C@H]2C(=O)CN1CCN(c2cc(N3CCCC3)nc(N3CCCC3)n2)CC1 | - | - | -
Cc1ccc(C)c(N2CCN(CCCNC(=O)c3ccc4nc(C(C)C)oc4c3)CC2)c1 | . | - | -
COC(=O)c1ccc2c(=O)n(CCCCCC(=O)N3CCN(c4ccc(F)cc4)CC3)c(=O)[nH]c2c1 | - | - | -
COCCCNC(=O)N1[C@H](c2cccs2)[C@@H](C)C(=O)[C@@H](C)[C@@H]1c1cccs1 | . | - | -
Cc1nnc(NC(=O)c2sc3ccccc3c2Cl)s1 | 2µM | 1.3µM | 0.63µM
O=C1NC(=O)[C@@H]2C3c4ccccc4C=CN3[C@H](C(=O)c3cccs3)[C@H]12 (stereo partly drawn) | 25µM | - | -
[O-]/[N+](=C\c1ccncc1)c1ccc(Br)cc1 | 7.9µM | - | -
Cc1ccc(Cl)cc1 | . | -[1.84 µM] | -
CC1=C(/C=C\C(=O)O)C(C)(C)CCC1 | -[11.4 µM] | -[9.22 µM] | -[9.22 µM]
COCc1nnc(NC(=O)c2sc3ccccc3c2Cl)s1 | 20µM | ? | 16µM
